Usually AC50 stands for the concentration giving half of the maximal activity seen.

In PubChem BioAssay (EPA / NIEHS) one finds outcome and AC50 data, which are given here for seven compounds.

The source made the active and inactive calls. The calls were made as follows: active = hit-call score of the fitted dose curve at least 0.9, where 1 is the maximum; inactive = score below 0.9.

Assay [1] is described as follows: ATG_ISRE_CIS: Attagene CIS-FACTORIAL HepG2 Assay for human Interferon Regulatory Factor 1 (IRF1) binding to an Interferon-Stimulated Response Element (ISRE) (AID 2282948). Particulars: HepG2 ISRE cis-reporter (Attagene), mRNA transcription readout; actives raise or lower the signal. Summed up:
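Endogenous transcription factor activity read as reporter transcript abundance via RT-PCR and capillary electrophoresis. HepG2 cells transiently transfected, 24 h chemical exposure. Gain or loss fitted against DMSO baseline.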

A short description of assay [2]: ATG_M_06_CIS: Attagene CIS-FACTORIAL HepG2 Assay for M06 Transcription Factor (Internal Marker) (AID 2282950). The note with it: HepG2 Attagene CIS-FACTORIAL M06 internal marker reporter; actives raise or lower the signal. Summed up: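 Fluorescence-labelled RT-PCR products from cis-promoter reporter units, cut with HpaI and resolved by capillary electrophoresis, give the signal. Cells are human HepG2, dosed for 24 h. Serves as background control, fitted relative to DMSO.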

In assay [3] the target is Hypoxia-inducible factor 1-alpha (Homo sapiens) (UniProt Q16665). In words: ATG_HIF1a_CIS: Attagene CIS-FACTORIAL HepG2 Assay for human Hypoxia Inducible Factor 1 (HIF1A) (AID 2282951). The note with it: HepG2 Attagene cis-factorial HIF1a reporter transcription; actives raise or lower the signal. An outline of the steps: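 In this multiplexed cell assay, HepG2 cells bearing transfected cis reporters are dosed for 24 h and reporter mRNA is read by RT-PCR plus capillary electrophoresis; signal increases and decreases are both scored against DMSO.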
Chain of Hypoxia-inducible factor 1-alpha (Homo sapiens) (Q16665 whole entry, looked up): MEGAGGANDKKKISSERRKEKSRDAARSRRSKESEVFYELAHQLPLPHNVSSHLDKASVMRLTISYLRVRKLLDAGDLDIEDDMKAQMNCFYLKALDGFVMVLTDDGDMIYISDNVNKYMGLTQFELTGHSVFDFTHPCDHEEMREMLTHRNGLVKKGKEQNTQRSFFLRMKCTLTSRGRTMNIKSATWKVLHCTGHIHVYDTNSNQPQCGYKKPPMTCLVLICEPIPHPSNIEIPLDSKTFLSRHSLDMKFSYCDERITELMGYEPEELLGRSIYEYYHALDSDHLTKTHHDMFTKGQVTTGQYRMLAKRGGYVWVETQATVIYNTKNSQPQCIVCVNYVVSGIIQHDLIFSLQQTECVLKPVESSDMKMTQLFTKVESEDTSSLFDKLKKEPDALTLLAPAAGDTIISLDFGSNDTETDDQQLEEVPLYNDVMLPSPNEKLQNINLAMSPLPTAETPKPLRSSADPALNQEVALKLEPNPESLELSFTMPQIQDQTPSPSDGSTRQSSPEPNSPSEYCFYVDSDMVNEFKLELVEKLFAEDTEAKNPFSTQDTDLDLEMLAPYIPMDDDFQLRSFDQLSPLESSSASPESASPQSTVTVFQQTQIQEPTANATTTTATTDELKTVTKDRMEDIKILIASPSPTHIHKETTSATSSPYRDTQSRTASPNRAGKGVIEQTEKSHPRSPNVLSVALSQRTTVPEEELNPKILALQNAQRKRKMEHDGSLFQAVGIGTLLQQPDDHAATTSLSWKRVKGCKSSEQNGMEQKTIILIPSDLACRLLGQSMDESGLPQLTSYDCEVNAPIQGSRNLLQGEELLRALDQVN

For assay [4], the target named is Hepatocyte nuclear factor 6 (Homo sapiens) (UniProt Q9UBC0). In words: ATG_HNF6_CIS: Attagene CIS-FACTORIAL HepG2 Assay for human Hepatocyte Nuclear Factor 6 (HNF6) (AID 2282952). Particulars: HepG2 Attagene cis-factorial HNF6 reporter transcription; actives raise or lower the signal. An outline of the steps:
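Readout: fluorescent reporter-transcript fragments resolved by capillary electrophoresis after RT-PCR, reflecting endogenous factor activity in transfected HepG2. Exposure 24 h. Gain or loss of signal fitted bidirectionally against DMSO.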

The target of assay [5] is Heat shock factor protein 1 (Homo sapiens) (UniProt Q00613). In words: ATG_HSE_CIS: Attagene CIS-FACTORIAL HepG2 Assay for human Heat Shock Transcription Factor 1 (HSE) (AID 2282953). Particulars: HepG2 HSE cis-reporter, Attagene RNA transcription; actives raise or lower the signal. An outline of the steps: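 After a 24 h incubation with test chemical, transfected HepG2 cells were harvested for RNA; reporter transcripts were measured by RT-PCR and capillary electrophoresis. Values reflect gain or loss of signal relative to DMSO.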
Chain of Heat shock factor protein 1 (Homo sapiens) (Q00613 whole entry, looked up): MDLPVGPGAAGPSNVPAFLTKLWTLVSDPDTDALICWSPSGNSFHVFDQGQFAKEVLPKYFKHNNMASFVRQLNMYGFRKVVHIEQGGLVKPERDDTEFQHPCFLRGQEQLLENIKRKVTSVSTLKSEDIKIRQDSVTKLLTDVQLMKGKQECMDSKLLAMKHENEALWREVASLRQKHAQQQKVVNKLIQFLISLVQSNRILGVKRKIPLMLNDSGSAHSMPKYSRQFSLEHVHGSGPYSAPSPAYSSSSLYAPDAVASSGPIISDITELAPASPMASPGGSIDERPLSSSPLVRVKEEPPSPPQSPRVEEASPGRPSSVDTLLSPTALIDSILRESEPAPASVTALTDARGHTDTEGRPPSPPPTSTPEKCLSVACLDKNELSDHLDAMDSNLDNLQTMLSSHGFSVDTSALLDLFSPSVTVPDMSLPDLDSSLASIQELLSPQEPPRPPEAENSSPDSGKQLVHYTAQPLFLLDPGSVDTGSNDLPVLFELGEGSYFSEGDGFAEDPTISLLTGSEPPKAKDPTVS

Assay [6] is described as follows: ATG_MRE_CIS: Attagene CIS-FACTORIAL HepG2 Assay for human Metal Responsive Element (MRE) (AID 2282954). The note with it: HepG2 MRE cis-reporter transcription, Attagene multiplex; actives raise or lower the signal. An outline of the steps: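 Endogenous MRE-dependent transcription read as reporter mRNA in transiently transfected human HepG2 cells at 24 h. RNA reverse-transcribed, PCR-amplified, labelled and resolved by capillary electrophoresis; gain or loss relative to DMSO.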

Assay [7] is described as follows: ATG_PBREM_CIS: Attagene CIS-FACTORIAL HepG2 Assay for human Phenobarbital-responsive Enhancer Module (PBREM) (AID 2282955). Particulars: HepG2 PBREM cis-reporter, Attagene multiplexed transcription; actives raise or lower the signal. Summed up: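 After a 24 h incubation with test chemical, transfected HepG2 cells yield total RNA; reporter-specific RT-PCR products are fluorescently labelled, HpaI-digested and resolved by capillary electrophoresis against ROX size standards.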

The target of assay [8] is Paired box protein Pax-6 (Homo sapiens) (UniProt P26367). Briefly: ATG_Pax6_CIS: Attagene CIS-FACTORIAL HepG2 Assay for human Paired Box 6 (PAX6) (AID 2282956). The note with it: HepG2 CIS-FACTORIAL PAX6 reporter transcription, RNA readout; actives raise or lower the signal. Summed up: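 Read-out is reporter transcript level, measured by RT-PCR with fluorescent primer extension and capillary electrophoresis after 24 h dosing of transfected HepG2 cells. Activity in either direction fitted relative to DMSO control.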
Chain of Paired box protein Pax-6 (Homo sapiens) (P26367 whole entry, looked up): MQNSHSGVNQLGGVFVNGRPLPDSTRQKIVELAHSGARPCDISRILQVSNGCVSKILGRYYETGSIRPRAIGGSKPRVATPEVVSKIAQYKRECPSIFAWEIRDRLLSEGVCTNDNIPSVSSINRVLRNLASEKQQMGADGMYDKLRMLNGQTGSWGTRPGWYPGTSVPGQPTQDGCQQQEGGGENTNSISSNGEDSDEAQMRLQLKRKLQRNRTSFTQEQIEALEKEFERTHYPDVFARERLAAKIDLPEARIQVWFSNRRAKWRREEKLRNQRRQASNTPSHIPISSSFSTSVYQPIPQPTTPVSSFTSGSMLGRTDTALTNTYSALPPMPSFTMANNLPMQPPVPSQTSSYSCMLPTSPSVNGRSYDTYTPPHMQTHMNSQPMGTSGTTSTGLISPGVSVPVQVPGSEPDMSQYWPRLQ

Assay [9] can be described thus: ATG_PXRE_CIS: Attagene CIS-FACTORIAL HepG2 Assay for human Pregnane X Receptor Element (PXRE) (AID 2282957). The note with it: HepG2 Attagene CIS-FACTORIAL PXRE reporter, mRNA; actives raise or lower the signal. Summed up:
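Read-out: fluorescence of reporter-specific RT-PCR products resolved by capillary electrophoresis, fitted bidirectionally relative to DMSO. Human HepG2 liver cells carried transfected cis-promoter reporter units and were exposed to chemicals for 24 h.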

Assay [10] can be described thus: ATG_RORE_CIS: Attagene CIS-FACTORIAL HepG2 Assay for human RAR-related Orphan Receptor Element (RORE) (AID 2282959). The note with it: HepG2 Attagene cis-factorial RORE reporter, mRNA; actives raise or lower the signal. An outline of the steps: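 Fluorescence intensity of reporter-specific cDNA fragments, separated by capillary electrophoresis, gives the signal. Source: HepG2 liver cells transiently transfected with cis-element reporters and exposed 24 h; DMSO-normalized bidirectional fit.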

A short description of assay [11]: ATG_Sox_CIS: Attagene CIS-FACTORIAL HepG2 Assay for human SRY-box transcription factor (SOX) (AID 2282960). The note with it: HepG2 Attagene cis-factorial SOX reporter, mRNA; actives raise or lower the signal. Summed up:
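After 24 h of chemical treatment, transfected HepG2 reporter cells are lysed for total RNA. Transcript levels come from RT-PCR with labelled primer extension and capillary electrophoresis, analysed bidirectionally versus DMSO.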

For assay [12], the target named is Transcription factor Sp1 (Homo sapiens) (UniProt P08047). In words: ATG_Sp1_CIS: Attagene CIS-FACTORIAL HepG2 Assay for human Specificity Protein 1 (Sp1) (AID 2282961). The note with it: HepG2 Sp1 cis-reporter transcription, actives raise or lower the signal. An outline of the steps: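 Sp1-driven reporter mRNA, read as capillary electrophoresis fluorescence after RT-PCR, in transiently transfected HepG2 cells dosed for 24 h; signal change in either direction relative to DMSO.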
Chain of Transcription factor Sp1 (Homo sapiens) (P08047 whole entry, looked up): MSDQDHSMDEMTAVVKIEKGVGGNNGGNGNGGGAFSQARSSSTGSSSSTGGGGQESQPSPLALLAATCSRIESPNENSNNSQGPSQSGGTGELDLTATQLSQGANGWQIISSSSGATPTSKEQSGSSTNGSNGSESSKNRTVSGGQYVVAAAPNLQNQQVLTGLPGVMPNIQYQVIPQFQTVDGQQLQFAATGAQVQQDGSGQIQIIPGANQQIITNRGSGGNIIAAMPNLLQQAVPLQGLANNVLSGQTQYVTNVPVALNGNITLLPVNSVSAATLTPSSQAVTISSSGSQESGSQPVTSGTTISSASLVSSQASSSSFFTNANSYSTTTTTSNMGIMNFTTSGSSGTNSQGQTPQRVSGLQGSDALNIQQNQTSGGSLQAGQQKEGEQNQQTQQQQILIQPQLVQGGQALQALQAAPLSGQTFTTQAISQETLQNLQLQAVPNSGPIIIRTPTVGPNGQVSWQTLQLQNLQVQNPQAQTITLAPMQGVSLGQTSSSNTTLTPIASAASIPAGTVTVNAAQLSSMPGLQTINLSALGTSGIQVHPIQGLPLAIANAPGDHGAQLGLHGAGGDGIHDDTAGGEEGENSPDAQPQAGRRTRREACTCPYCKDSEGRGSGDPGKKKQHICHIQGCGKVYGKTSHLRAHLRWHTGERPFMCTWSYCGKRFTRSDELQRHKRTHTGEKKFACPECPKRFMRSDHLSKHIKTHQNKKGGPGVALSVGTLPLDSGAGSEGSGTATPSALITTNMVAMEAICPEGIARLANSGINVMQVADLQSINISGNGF

Assay [13] is described as follows: ATG_SREBP_CIS: Attagene CIS-FACTORIAL HepG2 Assay for human Sterol Regulatory Element Binding (SREBP) (AID 2282962). The note with it: HepG2 Attagene cis-factorial SREBP reporter, mRNA; actives raise or lower the signal. Summed up: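 Endogenous SREBP activity read as cis-element-driven reporter transcript in transiently transfected HepG2, 24 h post-dosing; quantified via RT-PCR plus capillary electrophoresis of fluorescent fragments. Gain or loss of signal fitted relative to DMSO baseline.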

In assay [14] the target is Signal transducer and activator of transcription 3 (Homo sapiens) (UniProt P40763). Briefly: ATG_STAT3_CIS: Attagene CIS-FACTORIAL HepG2 Assay for human Signal Transducer and Activator of Transcription 3 (STAT3) (AID 2282963). Particulars: HepG2, Attagene cis-factorial STAT3 reporter transcription; actives raise or lower the signal. Summed up: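 Readout is reporter transcript quantified by RT-PCR and capillary electrophoresis, with 6-FAM primer extension and HpaI digestion. Total RNA is taken 24 h after dosing transiently transfected HepG2 carrying cis-regulated reporter units. Bidirectional fit against DMSO.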
Chain of Signal transducer and activator of transcription 3 (Homo sapiens) (P40763 whole entry, looked up): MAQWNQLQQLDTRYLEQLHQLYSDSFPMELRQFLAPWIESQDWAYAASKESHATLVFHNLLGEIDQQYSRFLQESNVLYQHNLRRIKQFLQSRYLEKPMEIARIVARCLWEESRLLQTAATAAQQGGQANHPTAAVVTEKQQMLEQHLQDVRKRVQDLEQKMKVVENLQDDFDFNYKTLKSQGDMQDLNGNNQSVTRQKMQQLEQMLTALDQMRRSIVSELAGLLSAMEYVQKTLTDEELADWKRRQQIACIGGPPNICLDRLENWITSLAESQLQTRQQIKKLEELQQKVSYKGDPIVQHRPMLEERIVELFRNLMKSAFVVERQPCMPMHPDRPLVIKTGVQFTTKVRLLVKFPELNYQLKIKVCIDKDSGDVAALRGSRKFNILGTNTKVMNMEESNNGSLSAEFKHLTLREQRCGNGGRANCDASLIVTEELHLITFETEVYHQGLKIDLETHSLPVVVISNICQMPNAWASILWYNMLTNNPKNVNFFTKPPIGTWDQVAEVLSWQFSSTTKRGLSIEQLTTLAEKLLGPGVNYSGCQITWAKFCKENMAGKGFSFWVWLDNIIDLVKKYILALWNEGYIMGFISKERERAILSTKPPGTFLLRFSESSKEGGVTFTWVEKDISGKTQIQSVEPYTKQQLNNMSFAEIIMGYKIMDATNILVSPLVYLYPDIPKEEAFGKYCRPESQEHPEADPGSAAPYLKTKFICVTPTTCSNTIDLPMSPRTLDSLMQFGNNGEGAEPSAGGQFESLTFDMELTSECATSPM

Assay [15] can be described thus: ATG_TA_CIS: Attagene CIS-FACTORIAL HepG2 Assay for human TA Basal Promoter (AID 2282964). Particulars: HepG2 Attagene CIS-factorial TA basal promoter reporter; actives raise or lower the signal. An outline of the steps: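 Multiplexed mRNA reporter assay, HepG2, 24 h. Reporter cDNA amplified, 6-FAM primer-extended, HpaI-cut, CE-sized; DMSO = negative control and baseline.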

Assay [16] in a line: ATG_TCF_b_cat_CIS: Attagene CIS-FACTORIAL HepG2 Assay for human T-Cell-Factor with beta-catenin (TCF/b-cat) (AID 2282965). Particulars: HepG2 TCF/beta-catenin cis-reporter transcription, actives raise or lower the signal. An outline of the steps: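 Endogenous transcription factor activity is captured through cis-promoter reporter constructs transiently introduced into human HepG2 liver cells. Induced reporter mRNA is measured after 24 h and fitted bidirectionally relative to DMSO.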

Assay [17] in a line: ATG_M_32_CIS: Attagene CIS-FACTORIAL HepG2 Assay for M32 Transcription Factor (Internal Marker) (AID 2282949).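 Also: background control marker of the multiplexed CIS panel rather than a real target.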 Particulars: HepG2 Attagene cis-factorial M32 reporter, mRNA; actives raise or lower the signal. Summed up: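 HepG2 transfectants (cis-regulated reporter transcription units) dosed 24 h. Reporter mRNA by RT-PCR plus CE, analysed as gain or loss relative to DMSO.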

A short description of assay [18]: ATG_PPRE_CIS: Attagene CIS-FACTORIAL HepG2 Assay for human Peroxisome Proliferator-activated Response Element (PPRE) (AID 2282958). The note with it: HepG2 PPRE cis-element reporter, Attagene transcription factor profiling; actives raise or lower the signal. Summed up:
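Multiplexed reporter transcription units under cis-regulatory promoters were transfected into HepG2 cells to capture endogenous factor activity. A 24 h incubation preceded RNA isolation and fluorescent RT-PCR fragment analysis.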

Chain of Hepatocyte nuclear factor 6 (Homo sapiens) (Q9UBC0 whole entry, looked up, the tested form may be a part): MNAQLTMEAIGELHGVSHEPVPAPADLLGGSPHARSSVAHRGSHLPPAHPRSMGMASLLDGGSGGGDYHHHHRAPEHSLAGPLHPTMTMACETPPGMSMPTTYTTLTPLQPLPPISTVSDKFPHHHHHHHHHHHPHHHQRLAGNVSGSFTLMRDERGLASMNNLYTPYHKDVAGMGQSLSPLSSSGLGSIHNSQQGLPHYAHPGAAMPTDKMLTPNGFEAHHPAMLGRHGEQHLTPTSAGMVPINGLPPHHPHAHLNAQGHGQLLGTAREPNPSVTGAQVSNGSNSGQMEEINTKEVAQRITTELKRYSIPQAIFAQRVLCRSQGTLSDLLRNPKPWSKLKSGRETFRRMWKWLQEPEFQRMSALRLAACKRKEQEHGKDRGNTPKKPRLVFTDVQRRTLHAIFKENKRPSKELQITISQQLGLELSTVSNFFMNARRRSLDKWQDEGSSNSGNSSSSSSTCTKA

Regarding `C=C(C)C(=O)Nc1ccc(Cl)c(Cl)c1`, the outcome in assay [1], in assay [2], in [3], in assay [4], in assay [5] and in assay [8] was inactive. In addition, the call in assay [11], in assay [12], in assay [13], in assay [14], in assay [15] and in [16] was inactive. Also, the half-maximal activity concentration (AC50) was 18.9 µM (active) in [6], 27.8 µM (active) in assay [7], 10.2 µM (active) in assay [9] and 27.2 µM (active) in [10].
`CCCCCOC(=O)CCC`: the outcome in [1], in [17], in [2], in [3], in assay [4] and in [5] was inactive. Besides, the outcome in [6], in assay [8], in assay [9], in [18], in assay [10] and in [11] was inactive. Also, the outcome in assay [12], in assay [13], in [15] and in [16] was inactive.
Turning to `O=c1[nH]c(=O)n([C@H]2CCCO2)cc1F`, the result in assay [1], in assay [17], in assay [2], in assay [3], in assay [4] and in assay [5] was inactive. Besides, the result in assay [6], in assay [8], in assay [9], in [11], in [12] and in assay [13] was inactive. Moreover, the result in assay [14], in [15] and in [16] was inactive.
In the case of `CCCCOCCOCCOCCOCCO`, the compound was classed as inactive in [1], in assay [17], in assay [2], in [4], in assay [5] and in [6]. In addition, the compound was called inactive in assay [8], in assay [18], in assay [10], in assay [11], in assay [13] and in assay [14]. For the same compound, the result in assay [15] and in [16] was inactive. Moreover, the AC50 in assay [9] was 27.5 µM (active).
As for `CC[Si](OC(C)=O)(OC(C)=O)OC(C)=O`, the compound was called inactive in assay [1], in assay [17], in assay [2], in assay [3], in assay [4] and in assay [5]. The outcome in assay [8], in assay [18], in assay [10], in assay [11], in assay [12] and in [13] was inactive. The outcome in assay [15] was inactive. Further, the results for the half-maximal activity concentration (AC50) in assay [7] and in [9] were 18.7 µM (active) and 6.28 µM (active), respectively.
As for `C=C(C)[C@@H]1CC[C@@H](C)C[C@@H]1O`, the outcome in [17], in [2], in assay [3], in [4], in assay [5] and in assay [8] was inactive. For the same compound, the outcome in [9], in assay [10], in assay [11], in assay [12], in assay [13] and in assay [14] was inactive. Also, the call in assay [15] and in [16] was inactive.
As to `O=C(O)CCCCCCCC(=O)O`, the compound was classed as inactive in assay [1], in assay [17], in assay [2], in assay [4], in assay [5] and in assay [6]. For the same compound, the outcome in assay [7], in assay [8], in assay [9], in [10], in [11] and in assay [12] was inactive. Besides, the compound was classed as inactive in assay [13], in [14], in assay [15] and in assay [16].
